# Source: PubChem BioAssay
# Activity calls are given as the source filed them. No stated cut-off is given here; in the data, active means fold change permeability below about 0.7 or above about 1.3; inactive means in between.
# Test: modulators of brain endothelial barrier permeability, primary screen, cell-based, FITC-avidin fluorescence, HTS (AID 1963498); further: test concentration not given here
# Conditions: actives lie on both sides
row,Compound,fold change permeability
1,O=C(N[C@H]1CN2CCC1CC2)c1ccc(Cl)cc1,1.3 (active)
2,c1ccc2c(c1)OCC(C1=NCCN1)O2 (centres undefined),2.1 (active)
3,CC(=O)NBr,1 (inactive)
4,CP(=O)(O)C1=CCNCC1,1.4 (active)
5,CCCCCCCCCCCCCC(=O)O[C@@H]1[C@@H](C)[C@@]2(O)[C@@H](C=C(CO)C[C@]3(O)C(=O)C(C)=C[C@@H]23)[C@@H]2C(C)(C)[C@]12OC(C)=O,1.1 (inactive)
6,C#C[C@]1(O)CC[C@H]2[C@@H]3CCC4=Cc5nc6nc7ccccc7n6cc5C[C@]4(C)[C@H]3CC[C@@]21C,1.8 (active)
7,Clc1ccc(C(c2ccc(Cl)cc2)n2cc[n+](CC(OCc3ccc(Cl)cc3Cl)c3ccc(Cl)cc3Cl)c2)cc1 (centres undefined),1.3 (active)
8,CN1C2C=C(c3sccc3Br)CC1CC2 (centres undefined),0.9 (inactive)
9,CC(=O)OCC1=C(C(=O)[O-])N2C(=O)[C@@H](NC(=O)CCC[C@@H](N)C(=O)[O-])[C@H]2SC1.[Zn+2],1 (inactive)
10,C[N+]1(C)C2CCC1CC(OC(=O)C(CO)c1ccccc1)C2 (centres undefined),1.1 (inactive)
11,CN[C@@H]1Cc2cccc3[nH]c(=O)n(c23)C1,0.8 (inactive)
12,O=P(O)(O)C(O)(Cc1cnc2ccccn12)P(=O)(O)O,0.8 (inactive)
13,C=CCN1C[C@H](C)N([C@H](c2ccc(C(=O)N(CC)CC)cc2)c2cccc(OC)c2)C[C@H]1C,0.7 (active)
14,NC(=NCCC[C@H](N)C(=O)O)N[N+](=O)[O-],1 (inactive)
